Results as given in publication PMC5540273 (PLoS ONE, 2017).

The molecules below were run on T1, DCAMKL2. Conditions: concentration: 1 μM, replicates: in singlicate; n = 1.
T1 construct: gene DCLK2
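Also: KINOMEscan kinase panel screen.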

| Compound | %Inh [%] |
| --- | --- |
| CCc1nc(-c2cccc(C)c2)c(-c2ccncc2)s1 | 2 |
| COc1cc(OC)cc(-c2cc3cnc(N)nc3nc2NC(=O)NC(C)(C)C)c1 | 0 |
| Nc1ncnc2c1ncn2-c1cccc(F)c1 [SKF-97560] | 11 |
| COc1cc2ncn(-c3cc(OCc4ccncc4)c(C(N)=O)s3)c2cc1OC [GSK336313] | 0 |
| Fc1cccc(CSc2nnc(-c3ccc4c(c3)CCO4)o2)c1 | 0 |
| CCC(=O)c1c(-c2ccccc2)c2cc(Cl)ccc2c(=O)n1Cc1cc(S(C)(=O)=O)n(CCC(C)(C)O)n1 | 22 |
| CCn1c(-c2ccoc2)nc2cnccc21 [SB-733887] | 0 |
| CCc1ccc(-c2ccc3c(c2)-c2nn(C)cc2S(=O)(=O)N3C)cc1 | 0 |
| COc1ccc(-c2coc3ccc(-c4nnc(SCc5cccc(C#N)c5)o4)cc23)cc1 | 0 |
| COC(=O)c1c(-c2ccccc2)c2cc(C)ccc2c(=O)n1Cc1ccccc1 | 6 |
| Cl.NS(=O)(=O)c1cccc(Nc2cc(-c3ccc(F)cc3)n[nH]2)c1 [GW824645] | 44 |
| COC(=O)c1c(-c2ccccc2)c2cc(Br)ccc2c(=O)n1Cc1ccc(NC(=O)CCC(=O)O)cc1 | 0 |
| COc1ccc(CNC(=O)NC2CCN(c3ccnc(Nc4ccc(F)cc4)n3)C2)cc1 (stereo not shown) [GSK1379706] | 60 |
| CCS(=O)(=O)c1ccc(OC)c(Nc2ncc(-c3ccc(F)cc3)o2)c1.Cl [GW591947] | 0 |
| Cc1nn2c(=O)cc(N3CCOCC3)nc2n1Cc1cccc(Cl)c1Cl [GSK2342769] | 0 |
| CCS(=O)c1ccc(-c2coc3ccc(-c4nnc(C)o4)cc23)cc1 (stereo not shown) | 0 |
| COc1cc(Nc2nccc(N3CCC(NC(=O)C(C)c4ccc(Cl)cc4)C3)n2)cc(OC)c1OC (stereo not shown) [GSK1379757] | 0 |
| COc1cc2ncn(-c3cc(OCc4ccncc4Br)c(C(N)=O)s3)c2cc1OC [GW854278] | 2 |
| Cl.c1ccc(Cn2cnc3cc(Nc4ncnc5ccccc45)ccc32)cc1 [GW272142] | 20 |

| Compound | %Inh [%] |
| --- | --- |
| CCC(=O)c1c(-c2ccccc2)c2cc(Cl)ccc2c(=O)n1Cc1cc(C(=O)NC2CC2)n(C)n1 | 0 |
| Nc1nccc2scc(-c3ccc4c(c3)CCN4C(=O)Cc3ccccc3)c12 [GSK2576924] | 0 |
| COc1ccc(-c2cc3c(C)nc(N)nc3n([C@H]3CC[C@H](O)CC3)c2=O)cn1 | 0 |
| Nc1nc(-c2ccccc2F)c(-c2ccnc3ccccc23)s1 [GW560459] | 1 |
| COc1cccc(C2=C(N(C)c3ccccc3)C(=O)NC2=O)c1 [SB-334865] | 0 |
| CCn1c(-c2nonc2N)nc2ccccc21 [SB-693162/GW549034] | 0 |
| COc1cc2nccc(Nc3ccc(OCc4ccc(NC(C)=O)cc4)cc3)c2cc1OC.Cl [GW440135] | 0 |
| Cc1ccc(Oc2ccc(Nc3ncnc4cc[nH]c34)cc2C)cn1 | 0 |
| O=C(Nc1n[nH]c2cc(-c3ccccc3F)ccc12)C1CC1 [SB-733371] | 0 |
| O=C1NC(=O)C(c2ccccc2)=C1Nc1cccc(O)c1 [SB-390534] | 0 |
| COc1ccc(-c2cc3c(C)nc(N)nc3n([C@H]3CC[C@H](OCCO)CC3)c2=O)cn1 | 0 |
| Cn1c(=O)c(F)c(Nc2ccc(I)cc2F)c2c(=O)n(OC[C@H](O)CO)cnc21 | 20 |
| Nc1n[nH]c2ncc(-c3ccccc3)cc12 [SB-517081] | 13 |
| CCC(=O)c1c(-c2ccccc2)c2cc(Cl)ccc2c(=O)n1Cc1cc(S(C)(=O)=O)n(CC(N)=O)n1 | 2 |
| Nc1ncnc2c1ncn2-c1ccc(Cl)cc1 [AH2635] | 0 |
| Cc1nnc(-c2ccc3ncn(-c4ccc(S(C)=O)cc4)c3c2)o1 (stereo not shown) | 12 |
| COc1cc2ncn(-c3cc(OCc4ccc(S(C)(=O)=O)cc4)c(C(N)=O)s3)c2cc1OC [GW869979] | 19 |
| CCC(=O)c1c(-c2ccccc2)c2cc(Cl)ccc2c(=O)n1Cc1ccc(C(=O)O)cc1 | 0 |
